Among the data in PubChem BioAssay AID652208 (Broad Institute, 2013) are outcome values, retold here.

Results with a measured potency or affinity are listed apart. Activity calls are given as the source filed them.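 Rule for the calls: active = Loss of cell signal with fitted half-effect dose at or below twice the top valid tested dose; inconclusive = Poor fit, or flat fit from -70 to -30 percent; inactive = Half-effect above limit, rising signal, or flat within 30 percent.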

This assay in a line: HEK293T cell cytotoxicity, dose response, cytotoxicity control for HIV Vif inhibitor project, cherry-picks (AID 652208). The note with it: HEK293T viability, CellTiter-Glo luminescence, 24 h; series mostly up to 26 µM. (In general: ATP-based viability assays read luminescence as a measure of living cells.)
`Cc1ncoc1C(=O)N1CCCC(C(=O)c2ccc(Oc3ccccc3)cc2)C1` (centres undefined): the result was inactive. Turning to `COc1c2ccoc2nc2c(OC)c(OC[C@@H](O)C(C)(C)O)ccc12`, the result was inactive. The same measure for `CCn1c(SCc2ccc(C(=O)Nc3nccs3)cc2)nnc1-c1ccc(N)cc1`: “inactive”; for `Cc1nc(C)n(CC(=O)N2CCCC(C(=O)c3ccc(C(F)(F)F)cc3)C2)n1` (centres undefined): “inactive”; for `Cc1nc(-c2ccc(O)c(O)c2)cs1`: “inactive”. The same measure for `CCn1c(/C=C/c2ccc(F)cc2)nc2ccccc2c1=O`: “inactive”; for `CCN1C(=O)c2cccc3c(S(=O)(=O)Nc4ccccc4O)ccc1c23`: “inactive”. For `CCOc1ccc(N2C(=O)/C(=C/c3cccs3)N(CC(=O)OC)C2=S)cc1` the value was “inactive”; for `COc1ccc(CC(=O)OCC(=O)Nc2cccc(Br)c2)cc1`, “inactive”; for `CCOC(=O)C1=C(C)NC(=O)NC1`, “inactive”.

For `NCCCC[C@H](N[C@@H](CCc1ccccc1)C(=O)O)C(=O)N1CCC[C@H]1C(=O)O`, the call was inactive. For the compound `Cc1ccc2c(c1)N(CC(=O)NCC1CCCO1)C(=O)C(C(C)C)O2` (centres undefined), the compound was called inactive. For `O=C(O)/C=C/C(=O)Nc1cccc(C(F)(F)F)c1` the value was “inactive”; for `NCCCCCC(=O)Nc1ccncc1`, “inactive”. The same measure for `CC(C)c1ccc(NC(=O)N2CCCC2C(=O)Nc2ccc(-n3cnnn3)cc2)cc1` (centres undefined): “inactive”. For `CCCCN1C(=O)/C(=C/C=C2\Oc3ccccc3N2CC)SC1=S` the value was “inactive”.

For `Cc1cc(OCC(C)C)ccc1/C(O)=C1/C(=O)C(=O)N(Cc2cccnc2)C1c1ccncc1` (centres undefined), the compound was classed as inactive. The same measure for `COc1ccccc1Nc1nnc(C)c(=O)[nH]1`: “inactive”; for `COc1ccc(C(=O)NC2CC3CCCC(C2)N3Cc2ccccc2)cc1OC` (centres undefined): “inactive”.
